{"source": "PubChem BioAssay (NCI)", "note": "Values joined by “and” are separate entries in the source; they are usually repeats but may differ in a detail not shown here. Identical values can stand only once. The panel holds about 83,000 compounds, 20% with a hit somewhere; the sample as a whole holds those more often.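 Each cell line was grown in a 96-well plate and treated with one concentration of compound for 48 hours. Values below 10 were considered active.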 Active and inactive are the calls of the source. Starred links: 1 amine or outer side, 2 acyl side, 3 side chain; linkers in the order of their positions; H or OH if unused. Positions of bridges follow the written chain, without caps; N, C: chain ends. Non-standard residues stand in square brackets, D forms with d. Residues, ends and D or L forms follow the SMILES beside them. Chains are numbered I, II in the order given. Actinocin(9to1) = Cc1c2oc3c(C)ccc(C(=O)[*:1])c3nc-2c(C(=O)[*:2])c(N)c1=O; aThr = C[C@H](O)[C@H](N)C(=O)O; NMeV = CN[C@H](C(=O)O)C(C)C; Sar = CNCC(=O)O"}
{"system": "RPMI-8226 leukemia", "experiment": "NCI-60 one-dose screen, 48 h (100 = growth as untreated, 0 = no growth, -100 = all killed)", "conditions": "0.0025 µM", "procedure": "(§1) Growth inhibition of the RPMI-8226 human tumor cell line is measured as a screen for anti-cancer activity. Cells are grown in 96 well plates and exposed to the test compound for 48 hours. Compounds are tested at a single concentration, which is 10^-5 M for most compounds. The reported endpoint is percent growth (GI% or GIPRCNT), where numbers from 0 - 100% represent growth inhibition, and numbers from -100% - 0 represent cell death. For example, a value of 40 represents 60% growth inhibition. A value of 0 means no net growth occurred over the course of the experiment. A value of -40 indicates 40% of cells at the beginning of the experiment died by the end of the experiment. A value of -100 means all cells are dead at the end of the experiment.\n(§2) NCI-60 Human Tumor Cell Lines Screen was performed using the standard one-dose NCI protocol, which is described in more detail at https://dtp.cancer.gov/discovery_development/nci-60/default.htm.\n(§3) Compounds with GIPRCNT values below 10 were considered active. Activity score was based on GIPRCNT using the following formula: […]\n(§4) Score is 0 for GIPRCNT values of 100 or above, 50 for GIPRCNT values of 0, and 100 for GIPRCNT values of -100."}
{"compound": "Cc1c2oc3c(C)ccc(C(=O)N[C@@H]4C(=O)N[C@H](C(C)C)C(=O)N5CCC[C@H]5C(=O)N(C)CC(=O)N(C)[C@@H](C(C)C)C(=O)O[C@H]4C)c3nc-2c(C(=O)N[C@@H]2C(=O)N[C@H](C(C)C)C(=O)N3CCC[C@H]3C(=O)N(C)CC(=O)N(C)[C@@H](C(C)C)C(=O)O[C@H]2C)c(N)c1=O", "note": "(I: [aThr][dV]P[Sar][NMeV] / II: [aThr][dV]P[Sar][NMeV]; ester I:1-I:C, II:1-II:C; linker I:N-II:N via Actinocin(9to1))", "growth": "3.42% (active)"}
{"system": "RPMI-8226 leukemia", "experiment": "NCI-60 one-dose screen, 48 h (100 = growth as untreated, 0 = no growth, -100 = all killed)", "conditions": "10 µM", "procedure": "as §1, §2, §3, §4"}
{"compound": "O=c1[nH]cc(F)c(=O)[nH]1", "growth": "39.4% (inactive) and 59.5% (inactive)"}
{"compound": "N#C/C(=C1C=C/C(=N\\O)C(Cl)=C\\1)c1ccccc1", "growth": "27.3% (inactive)"}
{"compound": "Cc1cc(NCCCN(C)C)c2ccc3c(ccc4c(NCCCN(C)C)cc(C)nc43)c2n1", "growth": "-11.3% (active)"}
{"compound": "COc1cc(C(C)(C)C)cc(OC)c1C(O)(c1c(OC)cc(C(C)(C)C)cc1OC)c1c(OC)cc(C(C)(C)C)cc1OC", "growth": "-27.1% (active)"}
{"compound": "Cc1c2oc3c(C)ccc(C(=O)N[C@@H]4C(=O)N[C@H](C(C)C)C(=O)N5CCC[C@H]5C(=O)N(C)CC(=O)N(C)[C@@H](C(C)C)C(=O)O[C@H]4C)c3nc-2c(C(=O)N[C@@H]2C(=O)N[C@H](C(C)C)C(=O)N3CCC[C@H]3C(=O)N(C)CC(=O)N(C)[C@@H](C(C)C)C(=O)O[C@H]2C)c(N)c1=O", "note": "(I: [aThr][dV]P[Sar][NMeV] / II: [aThr][dV]P[Sar][NMeV]; ester I:1-I:C, II:1-II:C; linker I:N-II:N via Actinocin(9to1))", "growth": "-21.3% (active)"}
{"compound": "S=c1[nH]nc(Cc2ccccc2)c(=S)[nH]1", "growth": "97.2% (inactive)"}
{"compound": "CN(C)CCC(=O)c1c[nH]c2ccccc12", "growth": "98.1% (inactive)"}
{"compound": "CN1CCN(c2ccc3nc(-c4ccc5nc(-c6ccc(O)cc6)[nH]c5c4)[nH]c3c2)CC1", "growth": "107% (inactive)"}
{"compound": "CSc1ccc2c(c1)C(N1CCN(C)CC1)Cc1ccccc1S2", "note": "(stereo unspecified)", "growth": "24.3% (inactive)"}
{"compound": "O=C(/C(=C/c1ccccc1)CBr)c1ccccc1", "growth": "16.9% (inactive)"}
{"compound": "CCCCCCCCCCCCCCCCCN", "growth": "107% (inactive)"}
{"compound": "Cc1cnc(/C=N\\NC(N)=S)c2cccc(N)c12", "growth": "-9.76% (active)"}
{"compound": "BrC/C=C/C[P+](c1ccccc1)(c1ccccc1)c1ccccc1", "growth": "4.56% (active)"}
{"compound": "Nc1ccc2cc(Br)c3ccccc3c2c1", "growth": "40% (inactive)"}
{"system": "RPMI-8226 leukemia", "experiment": "NCI-60 one-dose screen, 48 h (100 = growth as untreated, 0 = no growth, -100 = all killed)", "conditions": "25 µM", "procedure": "as §1, §2, §3, §4"}
{"compound": "O=c1[nH]cc(F)c(=O)[nH]1", "growth": "41.4% (inactive)"}
